Assay results as given in PubChem BioAssay (EPA / NIEHS).
Activity calls are given as the source filed them. Rule for the calls: active = hit-call score of the fitted dose curve at least 0.9, where 1 is the maximum; inactive = score below 0.9.

These compounds were tested on Macrophage colony-stimulating factor (MCSF), CSF1 (gene 1435) (assay: BSK_hDFCGF_MCSF: BioMAP Diversity Plus: hDFCGF Assay for Macrophage colony-stimulating factor (MCSF) Biomarker Activity (AID 2283060)). Conditions: primary human foreskin fibroblasts; actives raise or lower the signal.
Summary of the method: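 Primary human foreskin fibroblasts dosed with chemical; 24 h later, M-CSF quantified by ELISA; curves fitted in both directions vs DMSO negative control.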

| SMILES | outcome | AC50 |
| --- | --- | --- |
| COc1cc(C=O)ccc1O | inactive |  |
| CC=Cc1ccc(O)c(OC)c1 | inactive |  |
| CCCCCCCCCCO | inactive |  |
| CC(=O)Oc1ccccc1C(=O)O | inactive |  |
| CCCCCCCC=O | inactive |  |
| CCOC(=O)CCC(=O)OCC | inactive |  |
| O=[N+]([O-])C(CO)(CO)CO | inactive |  |
| NS(=O)(=O)c1cc2c(cc1Cl)NCNS2(=O)=O | inactive |  |
| Cc1cc(NC(=O)C(=O)O)cc(C)c1Oc1ccc(O)c2c1CCC2 | inactive |  |
| Cc1cccc(Nc2cc(Cl)nc(SCC(=O)O)n2)c1C | inactive |  |
| CC(C)(C)c1cc(O)c(C(C)(C)C)cc1O |  | 17.6 µM (active) |
| CCCCN(CCCC)CCCC | inactive |  |
| CN1CCCC1=O | inactive |  |
| CCCCOC(=O)CCCCCCCCC(=O)OCCCC | inactive |  |
| O=C(O)Cc1ccccc1Nc1c(Cl)cccc1Cl | inactive |  |
| CCCCCCCCCCC | inactive |  |
| Nc1ccc2c(c1)C(=O)c1ccccc1C2=O | inactive |  |
| CCCCCCCCCCCCCCCCCC(=O)O | inactive |  |
| Nc1ccccc1N | inactive |  |
| O=C(N[C@@H](Cc1ccccc1)[C@@H](O)C(=O)N1C[C@@H](O)[C@@H](O)C1)c1cc2cc(Cl)ccc2[nH]1 | inactive |  |
| CCCCCCCCCCCCCCCC | inactive |  |
| Cc1ccc(N(C)C)cc1 | inactive |  |
| Cc1c(C(=O)O)c(O)cc2c1C(=O)c1c(O)c([C@@H]3O[C@H](CO)[C@@H](O)[C@H](O)[C@H]3O)c(O)c(O)c1C2=O | inactive |  |
| CCc1c(C(=O)NN2CCCCC2)nn(-c2ccc(Cl)cc2Cl)c1-c1ccc(Br)cc1 |  | 3.75 µM (active) |
| c1cc(-c2ccncc2)ccn1 | inactive |  |
